According to PubChem BioAssay (NCATS):
Values without a mark were called inactive. Records with an inconclusive call do not appear. Where a call stands in place of a potency, no number is given. Calls of active or inactive are those of the source. Unless noted, calls follow the shape of the dose curve; as a rule, active = well fitted curve in the direction sought with a large enough effect; inconclusive = small, poorly fitted or top-dose-only effect, or another doubt; inactive = no such curve, though single readings can be large; an effect the other way counts as inactive or inconclusive.

Legend:
[1] = qHTS Assay for Identification of Small Molecule Agonists for Hypoxia Response Element Signaling Pathway (AID 914; active = well fitted activation curve with a large enough effect in the signal ratio, with a control signal flat, not every such curve was filed as active; the % refers to the signal ratio); settings: ME-180 (cervical carcinoma) HRE-bla reporter, beta-lactamase ratio, CoCl2, 17 h; stronger effect = higher value
Method in brief: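 In Opti-MEM containing 0.5% dialyzed FBS and 10 mM HEPES, ME-180 HRE-bla cells received a compound titration and EC50 CoCl2. They were incubated 17 hours, then CCF4-loaded 2.5 hours at room temperature before ratio reading.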

[2] = Confirmation and Secondary Assay for Modulators of Hemoglobin Beta Chain Splicing at IVS2 705 locus (AID 930); settings: HeLa EGFP-705 splicing reporter, GFP fluorescence, 48 h; series mostly up to 46.1 µM;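 also: HeLa cells stably expressing the EGFP-705 splicing reporter; GFP fluorescence per well restored by corrected splicing of the IVS2-705 intron in EGFP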
Method in brief: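 Per-well GFP, captured at 1 x 8 µm resolution with 488 nm excitation, served as the read-out for HeLa EGFP-705 cells incubated 2 days with test compound versus DMSO.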

[3] = MultiTox-Fluor Cytotoxicity Assay - LYMP1-001 - Dead Cells (AID 946); settings: LYMP1-001 lymphoblastoid cells, dead-cell protease fluorescence; series mostly up to 92.2 µM;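 also: cells exposed to compound for 16 h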; also: potency is read from the fitted curve at half-maximal effect
Method in brief: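 AC50 from Hill fit of concentration-response; data normalized to DMSO (basal) and 15 uM tetraoctylammonium bromide (100%). LYMP1-001 lymphoblastoid cells, 2500/well, 16 hr compound at 37 C; dead-cell protease fluorescence, Ex/Em 485/520.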

[4] = MultiTox-Fluor Cytotoxicity Assay - LYMP1-001 - Live Cells (AID 947); settings: LYMP1-001 lymphoblastoid cells, live-cell protease fluorescence viability; series mostly up to 92.2 µM
[5] = Cell Viability - LYMP1-002 - Assay at 16 hr (AID 948); settings: LYMP1-002 lymphoblastoid cell viability; series mostly up to 92.2 µM; also: potency is read from the fitted curve at half-maximal effect
Method in brief: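 In this qHTS, lymphoblastoid LYMP1-002 cells (human) receive compounds for 16 hr at 37 C. Viability is taken from CellTiter-Glo ATP luminescence, and AC50 derives from standard Hill fits.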

[6] = biological target: Pyruvate kinase (Leishmania mexicana) (UniProt Q27686); assay: qHTS Validation Assay for Inhibitors of Leishmania Mexicana Pyruvate Kinase (AID 945); settings: purified L. mexicana pyruvate kinase, enzyme activity, E451W mutant enzyme; series mostly up to 57.5 µM
Pyruvate kinase (Leishmania mexicana), sequence (Q27686 2-499 E452W): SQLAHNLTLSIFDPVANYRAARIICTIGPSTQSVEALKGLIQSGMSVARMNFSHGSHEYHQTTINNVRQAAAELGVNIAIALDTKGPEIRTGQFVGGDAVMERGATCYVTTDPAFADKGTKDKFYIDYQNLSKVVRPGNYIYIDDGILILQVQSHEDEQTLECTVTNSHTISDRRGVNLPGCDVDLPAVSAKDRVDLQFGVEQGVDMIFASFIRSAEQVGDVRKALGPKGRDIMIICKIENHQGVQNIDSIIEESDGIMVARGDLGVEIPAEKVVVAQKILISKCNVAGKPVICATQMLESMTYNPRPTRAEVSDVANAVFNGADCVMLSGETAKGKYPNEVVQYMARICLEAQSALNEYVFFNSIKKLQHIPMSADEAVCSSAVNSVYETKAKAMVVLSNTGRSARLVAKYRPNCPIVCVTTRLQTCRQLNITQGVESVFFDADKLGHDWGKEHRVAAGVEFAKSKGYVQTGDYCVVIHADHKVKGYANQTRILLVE
Method in brief: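 An endpoint luciferase assay: 0.2 nM LmPYK E451W turns over 0.5 mM PEP with 0.1 mM ADP for 1 h at room temperature, pH 7.2, before PKLight addition. Values are normalized to DMSO-only wells.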

[7] = biological target: Pyruvate kinase PKM (Homo sapiens) (UniProt P14618); assay: qHTS Assay for Activators of Human Muscle Pyruvate Kinase (AID 954; active = well fitted curve in the direction sought with a large enough effect, not every such curve was filed as active); settings: purified human muscle pyruvate kinase, luciferase-coupled luminescence, 1 h; series mostly up to 57.5 µM
Pyruvate kinase PKM (Homo sapiens), sequence (P14618 whole entry, looked up): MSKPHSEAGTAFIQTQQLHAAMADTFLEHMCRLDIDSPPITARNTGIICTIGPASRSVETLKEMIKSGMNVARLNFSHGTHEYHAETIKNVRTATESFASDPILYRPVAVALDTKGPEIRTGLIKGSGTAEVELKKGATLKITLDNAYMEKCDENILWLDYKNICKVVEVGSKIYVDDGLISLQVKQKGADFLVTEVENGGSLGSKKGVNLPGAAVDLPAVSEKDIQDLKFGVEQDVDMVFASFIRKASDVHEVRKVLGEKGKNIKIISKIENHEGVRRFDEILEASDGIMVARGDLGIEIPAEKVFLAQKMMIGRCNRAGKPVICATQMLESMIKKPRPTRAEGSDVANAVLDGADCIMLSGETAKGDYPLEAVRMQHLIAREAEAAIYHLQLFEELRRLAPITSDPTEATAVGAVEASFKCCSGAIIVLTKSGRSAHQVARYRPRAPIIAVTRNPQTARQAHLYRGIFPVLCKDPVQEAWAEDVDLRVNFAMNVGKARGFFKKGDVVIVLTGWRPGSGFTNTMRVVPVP
Method in brief: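 Luminescence from a luciferase ATP-detection/stop reagent reported PKM2 activity. Reactions contained 0.1 nM purified human enzyme, 0.5 mM PEP, 0.1 mM ADP and 7 mM MgCl2 at pH 7.2, run 1 h at RT.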

[8] = Cell Viability - LYMP2-001 (AID 921); settings: LYMP2-001 lymphoblastoid cell viability; series mostly up to 92.2 µM;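 also: cells exposed to compound for 24 h at 37 °C; nearly all actives have a fitted effect of over 70% in size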; also: potency is read from the fitted curve at half-maximal effect
Method in brief: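 A lymphoblastoid cell line of human origin was treated with library compounds across a concentration series for 24 hours, and viable cell number was estimated from ATP-driven luciferase light output. Hill modeling gave AC50.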

[9] = biological target: Muscarinic acetylcholine receptor M1 (Rattus norvegicus) (UniProt P08482); assay: qHTS Assay for Antagonists of Acetylcholine Muscarinic M1 Receptor: Kinetic Measurement of Intracellular Calcium Response (AID 943); settings: M1-expressing cells, kinetic intracellular calcium fluorescence; series mostly up to 35.3 µM;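 also: Fluo-4 calcium signal as peak divided by basal fluorescence over 4 min; nearly all actives have a fitted effect of over 75% in size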
Muscarinic acetylcholine receptor M1 (Rattus norvegicus), sequence (P08482 whole entry, looked up): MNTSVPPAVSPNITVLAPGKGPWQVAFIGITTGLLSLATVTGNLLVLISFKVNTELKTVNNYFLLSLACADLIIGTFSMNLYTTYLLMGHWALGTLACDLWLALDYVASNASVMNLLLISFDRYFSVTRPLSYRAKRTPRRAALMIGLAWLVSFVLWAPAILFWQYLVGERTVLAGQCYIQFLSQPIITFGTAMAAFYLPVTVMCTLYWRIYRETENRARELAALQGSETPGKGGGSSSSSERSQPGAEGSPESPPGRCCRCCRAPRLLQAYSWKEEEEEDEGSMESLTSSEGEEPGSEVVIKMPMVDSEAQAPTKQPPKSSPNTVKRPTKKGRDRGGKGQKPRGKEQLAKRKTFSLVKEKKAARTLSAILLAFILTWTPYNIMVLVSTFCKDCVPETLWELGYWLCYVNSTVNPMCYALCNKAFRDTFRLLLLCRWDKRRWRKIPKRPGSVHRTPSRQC
Method in brief: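 CHO cells stably expressing rat M1 were loaded with no-wash Fluo-4 dye for 1 h at 37C, pre-incubated 10 min with compound, then challenged with EC80 carbachol (100 nM final); kinetic calcium read 4 min, peak/basal ratio.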

[10] = biological target: Muscarinic acetylcholine receptor M1 (Rattus norvegicus) (UniProt P08482); assay: qHTS Assay for Antagonists of Acetylcholine Muscarinic M1 Receptor: Measurement of IP-One Response (AID 944); settings: CHO-M1 cells, IP-One HTRF, antagonist mode; series mostly up to 46.1 µM; also: nearly all actives have a fitted effect of over 75% in size
Method in brief: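 CHO cells expressing rat M1 receptor, recovered overnight, were pre-incubated 10 min with compound, then stimulated 30 min with carbachol at EC80 (200 nM) in LiCl-containing buffer, pH 7.4. IP1 accumulation was read by HTRF (620/665 nm).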

Q: With `Cc1cccc(C)c1NC(=O)C1CCCCN1C` (stereo not given) as the molecule, how does the activation [1] read?
A: 5.97%

Q: With `CC1CCCC(C)N1NC(=O)c1ccc(Cl)c(S(N)(=O)=O)c1` (stereo not given) as the molecule, how does the Potency [2] read?
A: inactive

Q: With `O=C1c2ccccc2C(=O)c2c1ccc(O)c2O` as the molecule, how does the Potency [2] read?
A: inactive

Q: With `O=C(O)CCC(=O)c1ccc(-c2ccccc2)cc1` as the molecule, how does the Potency [2] read?
A: inactive

Q: Which results are given for `CC(C)(C)CC(C)(C)c1ccc(OCCO)cc1`?
A: Potency [3]: inactive; outcome [4]: inactive; Potency [5]: inactive

Q: Which Potency [2] does the source give for `C=CC(C)(O)CC/C=C(\C)CCC=C(C)C` (stereo not given) here?
A: inactive

Q: Which outcome [6] does the source give for `C[C@@](Cc1ccc(O)c(O)c1)(NN)C(=O)O` here?
A: inactive

Q: What about the outcome [7] of the same molecule?
A: inactive

Q: Which Potency [2] does the source give for `NCC(O)CC(=O)O` (stereo not given) here?
A: inactive

Q: For `CC(=O)Oc1cccc(C(=O)O)c1OC(C)=O`, which Potency [2] is on record?
A: inactive

Q: With `CCOC(=O)C1=C(COCCN)NC(C)=C(C(=O)OC)C1c1ccccc1Cl` (stereo not given) as the molecule, how does the Potency [2] read?
A: inactive

Q: Which Potency [8] does the source give for `C=C1C(CCl)(CCl)C2(Cl)C(Cl)C(Cl)C1(Cl)C2(Cl)Cl` (stereo not given) here?
A: 39.8 µM (active)

Q: What about the Potency [3] of the same molecule?
A: 50.1 µM (active)

Q: What about the Potency [5] of the same molecule?
A: 50.1 µM (active)

Q: With `CN1CCc2c(c3ccccc3n2Cc2ccccc2)C1` as the molecule, how does the Potency [2] read?
A: inactive

Q: Which Potency [2] does the source give for `CC(=O)Nc1ccc(OC(=O)c2ccccc2O)cc1` here?
A: inactive

Q: With `CC(=O)Oc1cccc2c1C(=O)c1c(OC(C)=O)cc(C(=O)O)cc1C2=O` as the molecule, how does the Potency [2] read?
A: inactive

Q: Which Potency [3] does the source give for `CC/C=C\C/C=C\C/C=C\CCCCCCCC(=O)O` here?
A: inactive

Q: And the Potency [5]?
A: inactive

Q: Which Potency [8] does the source give for `CC1=CC(=O)NS(=O)(=O)O1` here?
A: inactive

Q: And the Potency [3]?
A: inactive

Q: And the outcome [4]?
A: inactive

Q: And the Potency [5]?
A: inactive

Q: With `COc1cc(S(C)=O)ccc1-c1nc2ncccc2[nH]1` (stereo not given) as the molecule, how does the Potency [2] read?
A: inactive

Q: With `O=C(O)[C@H]1C(=CCO)O[C@H]2CC(=O)N12` as the molecule, how does the Potency [2] read?
A: inactive

Q: For `CC(=O)N=c1sc(S(N)(=O)=O)nn1C`, which Potency [2] is on record?
A: inactive

Q: Which Potency [2] does the source give for `CC[C@H]1OC(=O)[C@H](C)[C@@H](O[C@H]2C[C@@](C)(OC)[C@@H](O)[C@H](C)O2)C(C)[C@@H](O[C@@H]2O[C@H](C)C[C@H](N(C)C)[C@@H]2O)[C@](C)(OC)C[C@@H](C)C(=O)[C@H](C)[C@@H](O)[C@]1(C)O` (stereo not given in full) here?
A: inactive

Q: For `N#Cc1ccc2c(c1)N(CCCN1CCC(O)CC1)c1ccccc1S2`, which Potency [2] is on record?
A: inactive

Q: Which Potency [2] does the source give for `CC(C)c1nc(N(C)S(C)(=O)=O)nc(-c2ccc(F)cc2)c1/C=C/C(O)CC(O)CC(=O)O` (stereo not given) here?
A: inactive

Q: What does the source list for `O=c1n(CC2CO2)c(=O)n(CC2CO2)c(=O)n1CC1CO1` (stereo not given)?
A: Potency [8]: 31.6 µM (active); outcome [4]: inactive; Potency [5]: 39.8 µM (active)

Q: Which Potency [2] does the source give for `CCCc1nc(C(C)(C)O)c(C(=O)OCc2oc(=O)oc2C)n1Cc1ccc(-c2ccccc2-c2nn[nH]n2)cc1` here?
A: inactive

Q: Which outcome [9] does the source give for `Cc1cc(C)c(NC(=O)C[C@H](CC(=O)O)c2cccc3ccccc23)c(C(=O)N2CCC3(CCCC3)CC2)c1` here?
A: inactive

Q: What about the outcome [10] of the same molecule?
A: inactive

Q: What about the outcome [6] of the same molecule?
A: inactive

Q: And the outcome [7]?
A: inactive

Q: Which Potency [8] does the source give for `[O-][N+](=Nc1ccccc1)c1ccccc1` here?
A: inactive

Q: What about the Potency [3] of the same molecule?
A: inactive

Q: What about the outcome [4] of the same molecule?
A: inactive

Q: What about the Potency [5] of the same molecule?
A: inactive

Q: With `CO` as the molecule, how does the Potency [8] read?
A: inactive

Q: What about the Potency [3] of the same molecule?
A: inactive

Q: What about the outcome [4] of the same molecule?
A: inactive

Q: And the Potency [5]?
A: inactive

Q: Which Potency [3] does the source give for `O.O.O.O.O.O.O.O=S(=O)([O-])[O-].[Co+2]` here?
A: inactive

Q: What about the outcome [4] of the same molecule?
A: inactive

Q: And the Potency [5]?
A: inactive

Q: For `CC1CCC(NC(=O)N(CCCl)N=O)CC1` (stereo not given), which Potency [2] is on record?
A: inactive

Q: Which Potency [8] does the source give for `C[C@H]1O[C@@H](O[C@H]2[C@@H](O)C[C@H](O[C@H]3[C@@H](O)C[C@H](O[C@H]4CC[C@@]5(C)[C@H](CC[C@@H]6[C@@H]5C[C@@H](O)[C@]5(C)[C@@H](C7=CC(=O)OC7)CC[C@]65O)C4)O[C@@H]3C)O[C@@H]2C)C[C@H](O)[C@@H]1O` here?
A: 0.316 µM (active)

Q: What about the Potency [3] of the same molecule?
A: 0.794 µM (active)

Q: And the Potency [5]?
A: 0.199 µM (active)

Q: With `O=C(CCCCCCCCCCCCC1CCCC1)Nc1ccc(S(=O)(=O)c2ccc(NC(=O)CCCCCCCCCCCCC3CCCC3)cc2)cc1` as the molecule, how does the Potency [2] read?
A: inactive
